Results filed as inconclusive are left out. Entries that show only a call come without a potency. Calls of active or inactive are those of the source. The call rests on the fitted dose curve; in most records, active means well fitted curve in the direction sought with a large enough effect; inconclusive means small, poorly fitted or top-dose-only effect, or another doubt; inactive means no such curve, though single readings can be large; an effect the other way counts as inactive or inconclusive.
Key:
[1] = target: Glutaminase kidney isoform, mitochondrial (Homo sapiens) (UniProt O94925); assay: qHTS for Inhibitors of Glutaminase (GLS): LOPAC Validation (AID 624146); further: nearly all actives have a fitted effect of over 60% in size; further: potency means the concentration at half of the fitted maximal effect
How it was run: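 Glutamate formation by hKGA was monitored fluorometrically using coupled glutamate oxidase, HRP and Amplex Red. Substrate was added as 1 mM L-glutamine solution; incubation was 30 min at RT after an initial read.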

[2] = qHTS of Trypanosoma Brucei Inhibitors: LOPAC Validation (AID 624147)
How it was run: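 In this concentration-response screen, enzyme-free wells defined baseline while DMSO plates tracked drift. Each reaction combined TbPYK, substrate, compound and 130 uM ADP for 45 min at room temperature. Kinase-Glo Plus luminescence gave the signal.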

[3] = target: Glucagon-like peptide 1 receptor (Homo sapiens) (UniProt P43220); assay: qHTS of GLP-1 Receptor Agonists: LOPAC Validation (AID 624148);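 further: luminescence from a luciferase reporter switched on by cAMP; higher luminescence signal means agonism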
How it was run: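 Agonism scored as increased luciferase luminescence driven by cAMP in HEK293 clones carrying GLP-1R. Cells settled 12 hours, received compound for 4-6 hr at 37 deg C, 5% CO2, and were read after 12 min detection reagent at RT.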

[4] = qHTS of Nrf2 Activators: LOPAC Validation (AID 624149)
How it was run: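 AREc32_Fluc cells, 1000/well, OPTI-MEM + 5% FBS, o/n 37 deg C 5% CO2; compound pin-transfer, 24 hr 37 deg C; Steady-Glo 30 min RT, luminescence read.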

[5] = HTS Assay for Allosteric Antagonists of the Human D2 Dopamine Receptor: Hit Validation in HTRF (AID 624455); further: potency means the concentration at half of the fitted maximal effect
How it was run: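 HTRF read-out; cells stably expressing D1 receptor; hits scored for inhibition of D1-mediated response. Primary screen: calcium flux, force-coupled inducible Hek293 Trex D2 line, antagonism vs EC80 dopamine.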

Chain of Glutaminase kidney isoform, mitochondrial (Homo sapiens) (O94925 whole entry, looked up, canonical isoform): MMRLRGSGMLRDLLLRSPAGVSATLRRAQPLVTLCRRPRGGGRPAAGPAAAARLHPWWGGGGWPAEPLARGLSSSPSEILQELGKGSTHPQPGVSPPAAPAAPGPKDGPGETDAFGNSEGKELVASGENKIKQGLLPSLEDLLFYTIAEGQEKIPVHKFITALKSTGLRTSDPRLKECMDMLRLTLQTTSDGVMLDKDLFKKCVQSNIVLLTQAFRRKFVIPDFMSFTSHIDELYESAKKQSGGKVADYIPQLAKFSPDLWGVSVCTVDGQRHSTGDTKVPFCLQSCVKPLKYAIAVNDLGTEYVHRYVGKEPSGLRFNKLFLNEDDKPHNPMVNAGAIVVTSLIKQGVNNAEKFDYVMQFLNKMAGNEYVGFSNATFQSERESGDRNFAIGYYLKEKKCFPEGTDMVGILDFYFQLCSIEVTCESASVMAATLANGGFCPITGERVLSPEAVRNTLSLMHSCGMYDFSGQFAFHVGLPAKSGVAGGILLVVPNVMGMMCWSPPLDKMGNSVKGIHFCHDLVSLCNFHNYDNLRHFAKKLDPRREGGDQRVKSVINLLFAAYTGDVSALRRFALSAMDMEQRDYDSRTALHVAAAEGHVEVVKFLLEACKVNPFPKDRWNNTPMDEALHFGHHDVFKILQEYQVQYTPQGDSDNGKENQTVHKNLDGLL
Chain of Glucagon-like peptide 1 receptor (Homo sapiens) (P43220 whole entry, looked up): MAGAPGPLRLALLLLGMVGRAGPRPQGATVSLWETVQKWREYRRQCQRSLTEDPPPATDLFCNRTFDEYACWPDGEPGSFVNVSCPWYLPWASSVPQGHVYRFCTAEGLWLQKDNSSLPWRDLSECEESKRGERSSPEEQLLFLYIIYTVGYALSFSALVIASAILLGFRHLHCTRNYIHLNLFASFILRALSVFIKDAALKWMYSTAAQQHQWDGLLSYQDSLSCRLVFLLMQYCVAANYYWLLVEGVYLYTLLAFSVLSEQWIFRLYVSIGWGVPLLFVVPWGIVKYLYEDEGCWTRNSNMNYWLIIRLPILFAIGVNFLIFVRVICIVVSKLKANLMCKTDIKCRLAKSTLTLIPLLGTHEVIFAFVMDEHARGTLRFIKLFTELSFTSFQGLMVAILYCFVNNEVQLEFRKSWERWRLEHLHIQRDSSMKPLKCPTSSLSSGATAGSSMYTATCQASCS

SMILES | Potency [1] | Potency [2] | outcome [3] | Potency [4] | Potency [5]
CCCN1CCc2cc(O)cc3c2[C@H]1Cc1ccc(O)c(O)c1-3 | 1410 nM (active) | inactive | inactive | inactive | 65.1 nM (active)
NCCc1ccc(S(=O)(=O)F)cc1 | inactive | inactive | inactive | inactive | inactive
Cc1cc([C@@H]2CCCN2C)on1 | inactive | inactive | inactive | inactive | inactive
CCN1C[C@@]2(COC)C3[C@@H](OC)C4[C@@H]1C3([C@@H]1C[C@]3(O)[C@H](OC(=O)c5ccccc5)[C@@H]1[C@]4(OC(C)=O)[C@@H](O)[C@@H]3OC)[C@H](OC)C[C@H]2O | inactive | – | inactive | inactive | inactive
COc1ccc2c(c1O)-c1cccc3c1[C@@H](C2)N(C)CC3 | 3550 nM (active) | inactive | inactive | inactive | inactive
CC(C)(C)c1cc(C=C(C#N)C#N)cc(C(C)(C)C)c1O | 12600 nM (active) | – | inactive | inactive | inactive
CCn1cnc2c(Nc3cccc(Cl)c3)nc(N[C@@H]3CCCC[C@@H]3N)nc21 | inactive | inactive | inactive | inactive | inactive
CCOC(=O)c1ncn2c1[C@@H]1CCCN1C(=O)c1cc(OC)ccc1-2 | inactive | – | inactive | inactive | inactive
CCCC[N+]1(C)C2CC(OC(=O)[C@H](CO)c3ccccc3)CC1C1OC12 (stereo not given in full) | inactive | inactive | inactive | inactive | inactive
CCCN(CCC)[C@@H]1CCc2cccc(O)c2C1 | – | inactive | inactive | inactive | –
COc1cc(CC(C)N)c(OC)cc1I (stereo not given) | inactive | inactive | inactive | inactive | inactive

From PubChem BioAssay (NCATS)
